According to PubChem BioAssay AID1159580 (chemical genetic matrix, 2015):
Values joined by “and” are separate entries in the source; they are usually repeats but may differ in a detail not shown here. Equal values may be shown once. Out of some 5,500 compounds screened, about 2,000 (36%) were called active. Inconclusive results (about 18%) are left out. Rule as the data show it: active = normalized growth mostly below about 0.91 (no sharp cut-off); inconclusive = no clear call, values can overlap the other calls; inactive = mostly above about 0.92. The list shows a part of the results.

Test: chemical genetic growth profiling, strain panel (AID 1159580);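 also: tested at 20 µM; growth read once vehicle control cultures reached saturation at 30 °C; 1 = growth at the plate median or of vehicle wells; lower values mean less growth of the strain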
Settings: S. cerevisiae deletion strains, growth OD
[1] = locus YGR078C, strain PAC10, active compounds read low
[2] = locus YMR307W, strain GAS1, active compounds read low
[3] = locus YNL128W, strain TEP1, active compounds read low
[4] = locus YNL153C, strain GIM3, active compounds read low
[5] = locus YNL322C, strain KRE1, active compounds read low
[6] = locus YPL241C, strain CIN2, active compounds read low

Measured: normalized growth

CC(=O)O[C@H]1C[C@@H](OC(C)=O)C(C)(C)C2C[C@@H](O)[C@]3(C)C(CC[C@@]4(C)[C@H](c5ccoc5)OC(=O)[C@H]5O[C@]543)[C@]21C (stereo partly drawn)
inactive: locus YAL021C, strain ccr4, active compounds read low 1.05 | locus YAL026C, strain drs2, active compounds read low 0.985 | locus YAL030W, strain snc1, active compounds read low 0.995 | locus YBL061C, strain skt5, active compounds read low 0.992 | locus YBR009C, strain hhf1, active compounds read low 1 | locus YBR021W, strain FUR4, active compounds read low 1.01 | locus YBR023C, strain chs3, active compounds read low 1 | locus YBR171W, strain sec66, active compounds read low 0.96 | locus YBR229C, strain ROT2, active compounds read low 0.947 | locus YBR231C, strain swc5, active compounds read low 0.977 | locus YBR279W, strain paf1, active compounds read low 0.996 | locus YCL011C, strain gbp2, active compounds read low 0.996 | locus YCL016C, strain dcc1, active compounds read low 1.03 | locus YCL029C, strain bik1, active compounds read low 0.971 | locus YCL069W, strain vba3, active compounds read low 0.969 | locus YCR088W, strain abp1, active compounds read low 0.983 | locus YDL005C, strain med2, active compounds read low 1.01 | locus YDL035C, strain GPR1, active compounds read low 0.965 | locus YDL040C, strain nat1, active compounds read low 0.976 | locus YDL074C, strain BRE1, active compounds read low 0.939 | locus YDL101C, strain DUN1, active compounds read low 0.992 | locus YDL185W, strain tfp1, active compounds read low 0.956 | locus YDL192W, strain arf1, active compounds read low 0.977 | locus YDR001C, strain nth1, active compounds read low 0.989 | locus YDR069C, strain doa4, active compounds read low 0.981 | locus YDR101C, strain arx1, active compounds read low 0.954 | locus YDR137W, strain rgp1, active compounds read low 0.987 | locus YDR159W, strain sac3, active compounds read low 0.936 | locus YDR162C, strain NBP2, active compounds read low 0.948 | locus YDR195W, strain ref2 0.935 | locus YDR297W, strain sur2, active compounds read low 0.992 | locus YDR318W, strain mcm21, active compounds read low 0.982 | locus YDR334W, strain swr1, active compounds read low 0.993 | locus YDR335W, strain msn5, active compounds read low 0.99 | locus YDR388W, active compounds read low 0.99 | locus YDR392W, strain spt3, active compounds read low 0.966 | locus YDR502C, strain sam2, active compounds read low 0.996 | locus YEL003W, strain gim4, active compounds read low 0.977 | locus YEL037C, strain rad23, active compounds read low 0.989 | locus YEL061C, strain CIN8 (second series), active compounds read low 0.982 | locus YER015W, strain faa2, active compounds read low 0.997 | locus YER016W, strain bim1, active compounds read low 0.977 | locus YER110C, active compounds read low 0.966 | locus YER111C, strain swi4, active compounds read low 0.975 | locus YER155C, strain BEM2 (second series), active compounds read low 1.02 | locus YER155C, strain BEM2, active compounds read low 1.02 | locus YER167W, strain BCK2, active compounds read low 0.995 | locus YFR010W, strain ubp6, active compounds read low 0.963 | locus YGL078C, strain dbp3, active compounds read low 0.978 | locus YGL086W, strain mad1, active compounds read low 0.997 | locus YGL167C, strain pmr1, active compounds read low 1 | locus YGL173C, strain kem1, active compounds read low 0.962 | locus YGL227W, strain vid30, active compounds read low 0.986 | locus YGL240W, strain doc1, active compounds read low 0.973 | locus YGL248W, strain PDE1, active compounds read low 0.97 | [1] 1.01 | locus YGR135W, strain pre9, active compounds read low 1.04 | locus YGR252W, strain gcn5, active compounds read low 0.941 | locus YHR013C, strain ard1, active compounds read low 0.997 | locus YHR027C, strain rpn1, active compounds read low 0.986 | locus YHR030C, strain SLT2, active compounds read low 0.982 | locus YHR079C, strain IRE1 (second series), active compounds read low 0.986 | locus YHR079C, strain IRE1, active compounds read low 0.999 | locus YHR094C, strain hxt1, active compounds read low 0.975 | locus YHR129C, strain ARP1, active compounds read low 0.988 | locus YHR142W, strain chs7, active compounds read low 0.977 | locus YHR200W, strain rpn10, active compounds read low 0.979 | locus YIL066C, strain RNR3, active compounds read low 0.935 | locus YIL073C, strain SPO22, active compounds read low 0.893 | locus YIL125W, strain kgd1, active compounds read low 0.989 | locus YIR030C, strain dcg1, active compounds read low 0.989 | locus YJL092W, strain hpr5, active compounds read low 0.99 | locus YJL095W, strain BCK1 (second series), active compounds read low 0.973 | locus YJL095W, strain BCK1, active compounds read low 1.03 and 0.979 | locus YJL115W, strain asf1, active compounds read low 0.996 | locus YJL129C, strain trk1, active compounds read low 0.96 | locus YJL134W, strain LCB3, active compounds read low 0.977 | locus YJL154C, strain vps35, active compounds read low 0.995 | locus YJL164C, strain tpk1, active compounds read low 1.01 | locus YJL166W, strain qcr8, active compounds read low 0.955 | locus YJL168C, strain set2, active compounds read low 0.995 | locus YJL187C, strain SWE1 (second series), active compounds read low 1.01 | locus YJR043C, strain POL32, active compounds read low 0.942 | locus YJR066W, strain TOR1, active compounds read low 0.935 | locus YKL009W, strain mrt4, active compounds read low 0.955 | locus YKL068W, active compounds read low 0.969 | locus YKL085W, strain MDH1 (second series), active compounds read low 0.987 | locus YKL085W, strain MDH1, active compounds read low 0.987 | locus YKL160W, strain elf1, active compounds read low 1.04 | locus YKL190W, strain CNB1, active compounds read low 0.996 | locus YKR001C, strain vps1, active compounds read low 0.978 | locus YKR026C, strain gcn3, active compounds read low 1.05 | locus YKR091W, strain srl3, active compounds read low 1 | locus YLL001W, strain dnm1, active compounds read low 0.971 | locus YLL026W, active compounds read low 0.994 | locus YLL041C, strain sdh2, active compounds read low 0.989 | locus YLR027C, strain aat2, active compounds read low 1.01 | locus YLR039C, strain RIC1, active compounds read low 0.97 | locus YLR058C, strain SHM2, active compounds read low 0.973 | locus YLR102C, strain apc9, active compounds read low 0.973 | locus YLR113W, strain HOG1, active compounds read low 1.02 | locus YLR221C, strain rsa3, active compounds read low 0.969 | locus YLR258W, strain gsy2, active compounds read low 0.992 | locus YLR262C, strain YPT6 (second series), active compounds read low 0.985 | locus YLR268W, strain sec22, active compounds read low 0.954 | locus YLR320W, strain mms22, active compounds read low 0.978 | locus YLR330W, strain CHS5, active compounds read low 0.992 | locus YLR342W, strain FKS1, active compounds read low 1.01 | locus YLR357W, strain rsc2, active compounds read low 1.04 | locus YLR370C, strain arc18, active compounds read low 0.973 | locus YLR371W, strain rom2, active compounds read low 0.986 | locus YLR384C, strain iki3, active compounds read low 0.971 | locus YLR418C, strain cdc73, active compounds read low 0.976 | locus YML016C, strain PPZ1, active compounds read low 0.969 | locus YML032C, strain rad52, active compounds read low 0.952 | locus YML120C, strain ndi1, active compounds read low 1.01 | locus YML124C, strain tub3, active compounds read low 0.992 | locus YMR058W, strain fet3, active compounds read low 0.999 | locus YMR078C, strain ctf18, active compounds read low 0.971 | locus YMR125W, strain sto1, active compounds read low 1.01 | locus YMR129W, active compounds read low 0.987 | locus YMR205C, strain PFK2, active compounds read low 1.05 | locus YMR223W, strain ubp8, active compounds read low 0.978 | locus YMR231W, strain pep5, active compounds read low 0.971 | [2] 1.01 | locus YNL067W, strain RPL9B, active compounds read low 1.03 | locus YNL071W, strain lat1, active compounds read low 0.984 | [3] 0.954 | [4] 1.01 | locus YNL183C, strain NPR1, active compounds read low 0.944 | locus YNL209W, strain ssb2, active compounds read low 0.999 | locus YNL233W, strain BNI4, active compounds read low 1.02 | locus YNL248C, strain rpa49, active compounds read low 0.962 | locus YNL250W, strain rad50, active compounds read low 0.982 | locus YNL271C, strain bni1, active compounds read low 0.983 | locus YNL298W, strain CLA4, active compounds read low 0.993 | locus YNL307C, strain MCK1, active compounds read low 0.99 | locus YNL322C, strain KRE1 (second series), active compounds read low 0.987 | [5] 0.987 | locus YNR049C, strain mso1, active compounds read low 0.991 | locus YNR052C, strain pop2, active compounds read low 0.999 | locus YOL006C, strain TOP1, active compounds read low 0.955 | locus YOL012C, strain htz1 1.02 | locus YOL147C, strain pex11, active compounds read low 0.998 | locus YOR001W, strain rrp6, active compounds read low 0.935 | locus YOR061W, strain CKA2, active compounds read low 0.967 | locus YOR069W, strain VPS5, active compounds read low 1 | locus YOR070C, strain gyp1, active compounds read low 1.02 | locus YOR080W, strain dia2, active compounds read low 0.98 | locus YOR083W, strain WHI5, active compounds read low 1.04 | locus YOR106W, strain vam3, active compounds read low 1.02 | locus YOR136W, strain idh2, active compounds read low 0.971 | locus YOR144C, strain elg1, active compounds read low 0.964 | locus YOR184W, strain ser1, active compounds read low 0.95 | locus YOR231W, strain MKK1, active compounds read low 0.982 | locus YOR265W, strain rbl2, active compounds read low 1.01 | locus YOR270C, strain vph1, active compounds read low 0.841 | locus YOR290C, strain snf2, active compounds read low 1.03 | locus YOR316C, strain cot1, active compounds read low 0.989 | locus YPL051W, strain arl3, active compounds read low 0.979 | locus YPL078C, strain atp4, active compounds read low 1.02 | locus YPL106C, strain sse1, active compounds read low 1.02 | locus YPL240C, strain hsp82, active compounds read low 0.984 | [6] 0.985 | locus YPL256C, strain CLN2, active compounds read low 0.993 | locus YPR119W, strain clb2, active compounds read low 0.998 | locus YPR141C, strain kar3, active compounds read low 0.983 | locus YPR163C, strain tif3, active compounds read low 0.986 | locus YPR167C, strain met16, active compounds read low 0.988 | strain wtn01, active compounds read low 0.972
active: locus YGL253W, strain hxk2, active compounds read low 0.897

CC[C@H](CO)Nc1nc(NCc2ccccc2)c2ncn(C(C)C)c2n1
inactive: locus YAL013W, strain DEP1, active compounds read low 1.01 | locus YAL040C, strain CLN3, active compounds read low 0.992 | locus YCL061C, strain MRC1 (second series), active compounds read low 1 | locus YDR150W, strain NUM1, active compounds read low 0.992 | locus YDR363W, strain ESC2, active compounds read low 0.991 | locus YER002W, strain NOP16, active compounds read low 1.03 | [1] 0.995 | locus YGR229C, strain SMI1, active compounds read low 1.04 | [2] 0.967 | [3] 1.03 | [4] 1 | locus YNL175C, strain NOP13, active compounds read low 1 | locus YNL197C, strain WHI3, active compounds read low 1 | locus YNL224C, strain SQS1, active compounds read low 1.01 | [5] 1.02 | locus YOR083W, strain WHI5 (second series), active compounds read low 1.01 | [6] 0.997
